These results are taken from PubChem BioAssay (NCI).

Some test systems named below: T-47D breast; BT-549 breast; MDA-MB-435 melanoma; MCF7 breast; HCT-116 colon; HCC-2998 colon; KM12 colon; SW-620 colon.
Holding throughout (assay): NCI-60 one-dose screen, 48 h (100 = growth as untreated, 0 = no growth, -100 = all killed)
Common to all, as to settings: 10 µM unless noted

Structures are written as SMILES. This is part of a sample that, as a whole, favours compounds with a hit. Of some 83,000 tested, about 20% had one in any assay.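 96-well plates, one dose, 48 hours. Percent growth reported; active if below 10.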 A number with no mark means an inactive call. Calls of active or inactive are those of the source.

With `CC(C)(c1ccccc1)c1cc(O)c(C(C)(C)c2ccccc2)cc1O`, the growth in the test with T-47D breast is -0.998% (active); with BT-549 breast, 20.6%; in the test on MDA-MB-435 melanoma, 35.1%; with MCF7 breast, 12.3%; in the test on HCT-116 colon it was 9.74% (active); with HCC-2998 colon, 61%. Also, the growth with KM12 colon is 19.4%.
Regarding `C(=Nc1ccc(-c2ccc(N=Cc3ccccc3)cc2)cc1)c1ccccc1`, the growth in the test with T-47D breast is 107%; in the test on BT-549 breast, 97.5%; with MDA-MB-435 melanoma it was 107%; in the test with MCF7 breast, 89.9%; in the test with HCT-116 colon it was 100%; in the test on HCC-2998 colon it was 110%. Further, the growth in the test on KM12 colon is 107%.
`CCN1C(=O)C(C)C=C(C)C=C1C` (stereo not drawn): the growth is 102% in the test with T-47D breast; 124% in the test on BT-549 breast; 114% with MDA-MB-435 melanoma; 106% in the test with MCF7 breast; 112% in the test with HCT-116 colon; 103% in the test on HCC-2998 colon. Also, the growth in the test with KM12 colon is 100%.
Regarding `Cc1nc(N)nc2c1CCC(Nc1ccccc1)S2` (stereo not drawn), the growth is 101% in the test with T-47D breast; 101% in the test on MDA-MB-435 melanoma; 102% with SW-620 colon; 104% in the test with MCF7 breast; 97% in the test with HCT-116 colon; 104% with HCC-2998 colon. Moreover, the growth in the test with KM12 colon is 110%.
On to `COc1ccc2c(c1)sc1nc(-c3ccccc3)c(-c3cccc4ccccc34)n12`, for which the growth in the test on T-47D breast was 60.5%; in the test with MDA-MB-435 melanoma it was -49.4% (active); in the test with SW-620 colon, 27.8%; with MCF7 breast, 27.7%; in the test on HCT-116 colon, 18.6%; in the test with HCC-2998 colon, -26.8% (active). Further, the growth in the test on KM12 colon was 15.7%.
For `COc1cc(OC)cc(-c2ccc(-c3ccc(C(=N)N)s3)s2)c1`, the growth with T-47D breast is -70.2% (active); with MDA-MB-435 melanoma, -81.9% (active); in the test on SW-620 colon, -69.2% (active); with MCF7 breast it was -72.8% (active); in the test with HCT-116 colon, -73.5% (active); in the test on HCC-2998 colon, -71.7% (active). The growth in the test on KM12 colon was -73.3% (active).
Regarding `COc1ccccc1CNCCCN1C(=O)c2ccc3c4c(ccc(c24)C1=O)C(=O)N(CCCNCCCN)C3=O`, the growth in the test with T-47D breast is -21.6% (active); in the test with BT-549 breast, 55%; in the test on MDA-MB-435 melanoma, -69.4% (active); with MCF7 breast it was -42.7% (active); in the test with HCT-116 colon, -1.03% (active); with HCC-2998 colon, -5.58% (active). In the test on KM12 colon, the growth was 1.76% (active).
Regarding `O=C1OCC2=C1C(c1ccccc1)c1cc3c(cc1N2CCO)CCC3` (stereo not drawn), the growth is 37.8% with T-47D breast; -1.32% (active) with BT-549 breast; -31.9% (active) in the test on MDA-MB-435 melanoma; -3.45% (active) with MCF7 breast; -19.8% (active) in the test with HCC-2998 colon; 11.2% in the test on KM12 colon.
Take `CC(=O)C1CCC2C3CC(C)=C4CC(O)CCC4(C)C3CCC12C` (stereo not drawn): the growth in the test with BT-549 breast is 100%; with MDA-MB-435 melanoma, 109%; with SW-620 colon it was 118%; in the test on MCF7 breast, 100%; in the test on HCT-116 colon it was 90.7%; in the test on HCC-2998 colon it was 98.8%. Besides, the growth in the test with KM12 colon was 109%.
`NC(N)=NC1CCCCC1`: the growth in the test with T-47D breast was 103%; with BT-549 breast, 105%; in the test on MDA-MB-435 melanoma, 104%; in the test with MCF7 breast, 96.4%; in the test on HCC-2998 colon, 104%; with KM12 colon it was -69% (active).
Regarding `CCOc1cc(/C=N\NC(=O)C[N+](C)(C)C)ccc1O`, the growth is 94.1% in the test on T-47D breast; 117% in the test with BT-549 breast; 109% in the test with MDA-MB-435 melanoma; 105% in the test on MCF7 breast; 111% in the test with HCT-116 colon; 104% with HCC-2998 colon. Further, the growth with KM12 colon was 109%.
Regarding `CCC(=O)NC1=C(Cl)C(=O)C(NC(=O)CC)=C(Cl)C1=O`, the growth with T-47D breast is -54.4% (active); in the test with BT-549 breast, 119%; in the test on MDA-MB-435 melanoma, 136%; in the test on MCF7 breast, 28.3%; in the test with HCT-116 colon, -93.1% (active); in the test with HCC-2998 colon, 103%. In the test with KM12 colon, the growth is 109%.
In the case of `CN(C)c1ccc(/C=C\c2cccc[n+]2C)cc1`, the growth in the test on T-47D breast is 14.6%; in the test with BT-549 breast it was 20.1%; in the test on MDA-MB-435 melanoma it was 33.6%; in the test with MCF7 breast, 39.3%; with HCT-116 colon it was 19.3%; in the test with HCC-2998 colon it was 35.7%. The growth in the test with KM12 colon was 6.97% (active).
As to `O=C(CCCCCCN1CC(=O)N2[C@@H](c3ccc(Cl)c(Cl)c3)c3[nH]c4ccccc4c3C[C@H]2C1=O)NO`, the growth in the test with T-47D breast was 27.9%; in the test with BT-549 breast it was 63.7%; with MDA-MB-435 melanoma, 47.3%; in the test on MCF7 breast it was 29%; in the test on HCC-2998 colon, 61.9%; with KM12 colon, 69.8%.
Regarding `Cc1c(C(=O)CCl)c(=O)n(-c2ccccc2)n1C`, the growth was 34.3% with T-47D breast; 61.2% with BT-549 breast; 40% with MDA-MB-435 melanoma; 38.2% in the test with MCF7 breast; 32% with HCT-116 colon; 85.9% in the test with HCC-2998 colon. Further, in the test on KM12 colon, the growth is 88.7%.
As to `CCNCCCn1c2c(c3ccc(Cl)cc3c1=O)C(=O)c1cc(OC)cnc1-2`, the growth is 16.6% in the test on T-47D breast; 39.8% with BT-549 breast; 68.1% with MDA-MB-435 melanoma; -64.9% (active) in the test with MCF7 breast; -95.8% (active) with HCT-116 colon; 68% in the test with HCC-2998 colon. Also, the growth in the test on KM12 colon is 32.8%.
As for `CCNC(=O)c1ccc2c(c1)nc(-c1ccc(Cl)cc1)n2-c1cc(C(C)(C)C)[nH]n1`, the growth was 51.7% in the test with T-47D breast; 41.8% in the test with BT-549 breast; -20.6% (active) in the test on MDA-MB-435 melanoma; 14.7% in the test on MCF7 breast; 15.3% in the test with HCT-116 colon; 63.4% in the test with HCC-2998 colon. Moreover, in the test on KM12 colon, the growth was 38.9%.
Turning to `CCOC(=O)Cn1c(-c2nonc2NC(=O)c2ccccc2F)nc2ccccc21`, the growth with T-47D breast was 75.6%; in the test with MDA-MB-435 melanoma it was 49.3%; in the test with SW-620 colon, 38.5%; in the test with MCF7 breast it was 37%; with HCT-116 colon it was 22.9%; in the test with HCC-2998 colon it was 33.3%. Moreover, the growth in the test with KM12 colon is 41.1%.
Consider `COc1cc(-c2nc(-c3ccc(-c4nc5ccc(F)cc5[nH]4)cc3)no2)cc(OC)c1OC`, for which the growth in the test on T-47D breast was 8.56% (active); in the test with BT-549 breast, 35.7%; in the test with MDA-MB-435 melanoma, 46.8%; with MCF7 breast it was 41.1%; in the test with HCT-116 colon, 28.2%; in the test with HCC-2998 colon, 81.5%. Also, the growth in the test on KM12 colon was 11.5%.
In the case of `COc1cc(C)c(Cl)cc1C1=NN(c2ccc(S(N)(=O)=O)cc2)C(/C=C/c2ccccc2)C1` (stereo not drawn), the growth with T-47D breast was 17.5%; with BT-549 breast, 107%; with MDA-MB-435 melanoma, 62.5%; with MCF7 breast it was 23.3%; in the test with HCT-116 colon it was 11.5%; in the test on HCC-2998 colon it was 74.9%. For the same molecule, the growth with KM12 colon is 34.8%.
On to `COc1ccc(/C=C/C(=O)CCC(=O)O)cc1OC`, for which the growth in the test on T-47D breast is 93.1%; in the test on BT-549 breast it was 109%; with MDA-MB-435 melanoma, 106%; in the test on MCF7 breast, 97.1%; with HCT-116 colon, 104%; in the test on HCC-2998 colon, 125%. Also, in the test with KM12 colon, the growth is 103%.
As for `N=C(N)c1ccc(-c2ccc(-c3cccs3)s2)cc1F`, the growth is -63.7% (active) in the test with T-47D breast; -80.6% (active) in the test on BT-549 breast; -81.5% (active) in the test on MDA-MB-435 melanoma; -68.5% (active) in the test with MCF7 breast; -47.2% (active) in the test on HCT-116 colon; -81.2% (active) in the test on HCC-2998 colon. For the same molecule, the growth in the test on KM12 colon is -76.8% (active).
For the molecule `NC(N)=N/N=C/c1cccc(Cl)c1Cl`, the growth with T-47D breast was 81.5%; in the test on BT-549 breast, 65.9%; in the test on MDA-MB-435 melanoma it was 4.26% (active); in the test on MCF7 breast, 17.6%; in the test with HCT-116 colon, 67.9%; in the test on HCC-2998 colon, 7.38% (active). In addition, in the test on KM12 colon, the growth is 10.5%.
